Source: PubChem BioAssay (EPA / NIEHS)
Where “and” joins values, the source holds several entries; their conditions need not be identical. Equal values may be shown once. Where a structure was tested more than once in an assay, its records may differ in their call. Calls of active or inactive are those of the source. Rule for the calls: active = hit-call score of the fitted dose curve at least 0.9, where 1 is the maximum; inactive = score below 0.9.

Legend:
[1] = BSK_hDFCGF_SRB: Viability Assessment in the BioMAP Diversity Plus: hDFCGF Assay (AID 2283061); conditions: primary human foreskin fibroblasts;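 note: cells exposed to compound for 24 h before the read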
How it was run: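 Viability was read as total protein: after 10% TCA fixation, wells were stained with 0.1% sulforhodamine B and read at 560 nm. Primary human foreskin fibroblasts were dosed for 24 h, with bidirectional fitting versus DMSO.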

[2] = read-out: TIMP metallopeptidase inhibitor 1 (TIMP1), TIMP1 (gene 7076); experiment: BSK_hDFCGF_TIMP1: BioMAP Diversity Plus: hDFCGF Assay for TIMP metallopeptidase inhibitor 1 (TIMP1) Biomarker Activity (AID 2283062); conditions: primary human foreskin fibroblasts; actives raise or lower the signal
How it was run: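 TIMP-1 measured by ELISA 24 h after chemical dosing of primary human skin fibroblasts, with gain or loss fitted relative to DMSO. Parallel SRB staining (560 nm) monitored overt cytotoxicity.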

[3] = read-out: Monokine induced gamma interferon (MIG), CXCL9 (gene 4283); experiment: BSK_hDFCGF_MIG: BioMAP Diversity Plus: hDFCGF Assay for Monokine induced gamma interferon (MIG) Biomarker Activity (AID 2283063); conditions: primary human foreskin fibroblasts; actives raise or lower the signal
How it was run: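 Human primary foreskin fibroblasts in the hDFCGF system, exposed to test chemical for 24 h; MIG measured by ELISA. Bidirectional curve fitting against DMSO negative control as activity baseline.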

[4] = read-out: Matrix Metallopeptidase 1 (MMP1), MMP1 (gene 4312); experiment: BSK_hDFCGF_MMP1: BioMAP Diversity Plus: hDFCGF Assay for Matrix Metallopeptidase 1 (MMP1) Biomarker Activity (AID 2283064); conditions: primary human foreskin fibroblasts; actives raise or lower the signal
How it was run: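 Primary human foreskin fibroblasts exposed to chemicals for 24 h; MMP1 measured by ELISA. Cytotoxicity tracked by SRB staining in parallel cultures; bidirectional fit relative to DMSO.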

[5] = read-out: Vascular cell adhesion molecule 1 (VCAM1), VCAM1 (gene 7412); experiment: BSK_hDFCGF_VCAM1: BioMAP Diversity Plus: hDFCGF Assay for Vascular cell adhesion molecule 1 (VCAM1) Biomarker Activity (AID 2283065); conditions: primary human foreskin fibroblasts; actives raise or lower the signal;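 for AC50: VCAM-1 protein level quantified by ELISA after 24 h chemical exposure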
How it was run: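 ELISA readout of VCAM-1 on human dermal fibroblast primary cultures, 24 h after chemical exposure. Gain or loss of signal fitted in both directions against DMSO baseline.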

[6] = read-out: Plasminogen activator inhibitor-1 (PAI1), SERPINE1 (gene 5054); experiment: BSK_hDFCGF_PAI1: BioMAP Diversity Plus: hDFCGF Assay for Plasminogen activator inhibitor-1 (PAI1) Biomarker Activity (AID 2283066); conditions: primary human foreskin fibroblasts; actives raise or lower the signal
How it was run: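 Primary dermal fibroblasts (human foreskin), hDFCGF system; compound 24 h; PAI-1 by ELISA; bidirectional fit vs DMSO control.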

[7] = read-out: Intercellular Adhesion Molecule 1 (ICAM1), ICAM1 (gene 3383); experiment: BSK_KF3CT_ICAM1: BioMAP Diversity Plus: KF3CT Assay for Intercellular Adhesion Molecule 1 (ICAM1) Biomarker Activity (AID 2283067); conditions: primary human keratinocytes with fibroblasts; actives raise or lower the signal
How it was run: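 Cell-surface ICAM-1 was measured by ELISA 24 h after dosing primary human skin keratinocytes co-cultured with fibroblasts. Parallel SRB staining tracked overt cytotoxicity. Gain or loss of signal was fitted relative to DMSO.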

[8] = read-out: Interferon-gamma inducible Protein 10 (IP10), CXCL10 (gene 3627); experiment: BSK_KF3CT_IP10: BioMAP Diversity Plus: KF3CT Assay for Interferon-gamma inducible Protein 10 (IP10) Biomarker Activity (AID 2283068); conditions: primary human keratinocytes with fibroblasts; actives raise or lower the signal
How it was run: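 In a primary skin co-culture of keratinocytes and fibroblasts, IP-10 is quantified by ELISA at 24 h after dosing. SRB staining of parallel wells monitors overt toxicity. Curves are fitted both directions against DMSO.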

[9] = BSK_KF3CT_SRB: Viability Assessment in the BioMAP Diversity Plus: KF3CT Assay (AID 2283069); conditions: primary human keratinocytes with fibroblasts;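 note: total protein by sulforhodamine B staining as a cytotoxicity measure; read 24 h after compound addition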
How it was run: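 Human keratinocyte and foreskin fibroblast co-culture exposed to chemical for 24 h. Total protein measured in parallel cultures by 0.1% sulforhodamine B staining after 10% TCA fixation, read at 560 nm; bidirectional fit relative to DMSO.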

[10] = read-out: Interleukin-1 alpha (IL1a), IL1A (gene 3552); experiment: BSK_KF3CT_IL1a: BioMAP Diversity Plus: KF3CT Assay for Interleukin-1 alpha (IL1a) Biomarker Activity (AID 2283070); conditions: primary human keratinocytes with fibroblasts; actives raise or lower the signal
How it was run: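 Primary human keratinocyte plus foreskin fibroblast co-culture, dosed and measured at 24 h in 96-well plates. IL-1a level quantified by ELISA; bidirectional fit relative to DMSO.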

| Compound | AC50 [1] | outcome [2] | outcome [3] | outcome [4] | outcome [5] | outcome [6] | outcome [7] | outcome [8] | outcome [9] | outcome [10] | outcome [1] | AC50 [5] | AC50 [6] | AC50 [2] | AC50 [3] | AC50 [4] | AC50 [7] | AC50 [8] | AC50 [9] | AC50 [10] |
| --- | --- | --- | --- | --- | --- | --- | --- | --- | --- | --- | --- | --- | --- | --- | --- | --- | --- | --- | --- | --- |
| O=C(O)C(F)(F)C(F)(F)C(F)(F)C(F)(F)C(F)(F)C(F)(F)C(F)(F)C(F)F | 20.1 µM (active) and 15.8 µM (active) | inactive | inactive | inactive | inactive | inactive | inactive | inactive | inactive | inactive |  |  |  |  |  |  |  |  |  |  |
| CCCCCCCCCC(=O)OCC |  | inactive | inactive | inactive |  |  | inactive | inactive | inactive | inactive | inactive | 31.9 µM (active) | 31.4 µM (active) |  |  |  |  |  |  |  |
| CCC(=O)OCC=Cc1ccccc1 |  | inactive | inactive | inactive | inactive | inactive | inactive | inactive | inactive | inactive | inactive |  |  |  |  |  |  |  |  |  |
| C=C1CC/C=C(\C)CC[C@@H]2[C@@H]1CC2(C)C | 27.7 µM (active) |  |  |  |  |  |  |  |  |  |  | 28 µM (active) | 31.2 µM (active) | 27.5 µM (active) | 33.9 µM (active) | 29.7 µM (active) | 30.3 µM (active) | 25.2 µM (active) | 28.1 µM (active) | 29.6 µM (active) |
| C=C(F)C(=O)OC(C(F)(F)F)C(F)(F)F | 38.2 µM (active) | inactive | inactive | inactive | inactive | inactive | inactive | inactive | inactive | inactive | inactive |  |  |  |  |  |  |  |  |  |
| CC(=O)c1ccc(C)cc1 |  | inactive | inactive | inactive | inactive | inactive | inactive | inactive | inactive | inactive | inactive |  |  |  |  |  |  |  |  |  |
| CC/C(=C(\c1ccccc1)c1ccc(OCCN(C)C)cc1)c1ccccc1 | 6.75 µM (active) and 6.55 µM (active) |  |  |  |  |  |  |  |  |  |  | 9.88 µM (active) and 9.9 µM (active) | 7.69 µM (active) and 7.18 µM (active) | 8.65 µM (active) and 11.5 µM (active) | 9.37 µM (active) and 11 µM (active) | 10.1 µM (active) and 11.1 µM (active) | 9.03 µM (active) and 8.65 µM (active) | 10.1 µM (active) and 7.37 µM (active) | 6.49 µM (active) and 9.44 µM (active) | 8.27 µM (active) and 11.2 µM (active) |
| CC(=O)CCC=C(C)CCC=C(C)C |  | inactive | inactive | inactive | inactive | inactive | inactive | inactive | inactive | inactive | inactive |  |  |  |  |  |  |  |  |  |
| NC(=O)c1c(Cl)cccc1Cl |  | inactive | inactive | inactive | inactive | inactive | inactive | inactive | inactive | inactive | inactive |  |  |  |  |  |  |  |  |  |
| c1ccc(Sc2ccccc2)cc1 | 39 µM (active) |  | inactive |  |  |  | inactive | inactive |  |  |  | 33.2 µM (active) | 20 µM (active) | 25.5 µM (active) |  | 30.2 µM (active) |  |  | 35.5 µM (active) | 30.8 µM (active) |
| CC(=O)OC(C)(C)C1CC=C(C)CC1 (stereo unspecified) | 36.7 µM (active) | inactive | inactive | inactive | inactive |  | inactive | inactive | inactive | inactive |  |  | 23.6 µM (active) |  |  |  |  |  |  |  |
